Compounds without any hit were thinned out: in the full panel of roughly 83,000, 20% have a hit.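 A percent growth of 40 corresponds to 60% growth inhibition; 0 means no net growth; -100 means all cells died. Active threshold: below 10.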 A number with no mark means an inactive call. Active and inactive are the calls of the source.

Test systems include SK-MEL-2 melanoma; EKVX NSCLC; SN12C renal; UO-31 renal; TK-10 renal; A498 renal; MOLT-4 leukemia; SR leukemia; RPMI-8226 leukemia; OVCAR-8 ovarian; OVCAR-5 ovarian; OVCAR-4 ovarian; SK-OV-3 ovarian; IGROV1 ovarian; OVCAR-3 ovarian; HS 578T breast; NCI/ADR-RES ovarian; CCRF-CEM leukemia.
Assay in all cases: NCI-60 one-dose screen, 48 h (100 = growth as untreated, 0 = no growth, -100 = all killed)
Common to all, as to settings: 10 µM unless noted

As to `OCc1cn(-c2ccc(Cl)cc2)nc1-c1ccc(O)cc1`, the growth in the assay with SK-MEL-2 melanoma was 95.8%; in the assay with EKVX NSCLC it was 89.7%; in the assay on SN12C renal, 94.3%; in the assay on UO-31 renal it was 63.5%; in the assay with TK-10 renal, 102%; in the assay on A498 renal it was 96.9%. In addition, the growth in the assay on MOLT-4 leukemia is 53.6%; in the assay on SR leukemia it was 82.1%; with RPMI-8226 leukemia, 97.3%; with OVCAR-8 ovarian it was 106%; in the assay on OVCAR-5 ovarian, 99.9%; in the assay on OVCAR-4 ovarian it was 91.6%. Also, the growth in the assay on SK-OV-3 ovarian was 105%; in the assay on IGROV1 ovarian, 91.3%; with OVCAR-3 ovarian it was 108%; in the assay on HS 578T breast it was 105%; with NCI/ADR-RES ovarian it was 94.7%.
Regarding `COc1ccc(Cl)cc1NC(=O)c1cc2c(n1C)-c1nc(NC(=O)C(C)(C)C)sc1CC2`, the growth in the assay on SK-MEL-2 melanoma is 79.7%; in the assay with EKVX NSCLC it was 76.2%; with SN12C renal it was 107%; in the assay with UO-31 renal, 53.5%; in the assay on TK-10 renal, 98%; with A498 renal, 94%. The growth is 98.5% in the assay on CCRF-CEM leukemia; 72.5% in the assay with MOLT-4 leukemia; 85.2% with SR leukemia; 83.4% in the assay with RPMI-8226 leukemia; 109% in the assay with OVCAR-8 ovarian; 104% in the assay on OVCAR-5 ovarian. Moreover, the growth in the assay on OVCAR-4 ovarian was 94.8%; with SK-OV-3 ovarian, 67.7%; with IGROV1 ovarian, 98.1%; in the assay on OVCAR-3 ovarian, 105%; with HS 578T breast, 98.5%; with NCI/ADR-RES ovarian, 93.8%.
For `CCN(CC)CCC(C(=O)O)(c1ccccc1)c1ccccc1`, the growth in the assay on SK-MEL-2 melanoma was 112%; in the assay with EKVX NSCLC, 96.1%; in the assay on SN12C renal it was 103%; with UO-31 renal, 89.1%; in the assay on TK-10 renal, 97.9%; in the assay on A498 renal, 102%. Besides, the growth in the assay with CCRF-CEM leukemia is 96.6%; in the assay with MOLT-4 leukemia, 89.4%; with SR leukemia it was 95.7%; with RPMI-8226 leukemia, 104%; with OVCAR-8 ovarian, 113%; with OVCAR-5 ovarian, 106%. In addition, the growth with OVCAR-4 ovarian was 102%; with IGROV1 ovarian, 102%; in the assay with OVCAR-3 ovarian, 110%; with HS 578T breast it was 95.3%; in the assay with NCI/ADR-RES ovarian, 97.8%.
Turning to `O=c1cc(Cl)[nH]c(=O)[nH]1`, the growth with SK-MEL-2 melanoma was 91.8%; in the assay on EKVX NSCLC it was 104%; with SN12C renal, 107%; in the assay with UO-31 renal, 96.4%; in the assay on TK-10 renal, 98.1%; with A498 renal it was 100%. For the same compound, the growth with CCRF-CEM leukemia is 111%; with MOLT-4 leukemia, 88.5%; with SR leukemia it was 111%; in the assay with RPMI-8226 leukemia, 98.6%; with OVCAR-8 ovarian it was 104%; in the assay with OVCAR-5 ovarian, 105%. Besides, the growth with OVCAR-4 ovarian is 109%; in the assay with SK-OV-3 ovarian, 85.2%; with IGROV1 ovarian it was 109%; in the assay on HS 578T breast it was 103%; with NCI/ADR-RES ovarian, 105%.
Take `C#CCn1c(-c2cc(OC)c(OC)cc2Br)nc(-c2ccccc2)c1-c1ccccc1`: the growth is 28.1% in the assay with SK-MEL-2 melanoma; 37.4% with EKVX NSCLC; 69.6% in the assay with SN12C renal; 33.9% in the assay on UO-31 renal; 67.1% with TK-10 renal; 37.7% with A498 renal. For the same compound, the growth in the assay with CCRF-CEM leukemia is 39.2%; in the assay on MOLT-4 leukemia it was 31.6%; in the assay with SR leukemia, 16.4%; with RPMI-8226 leukemia, 48.9%; in the assay on OVCAR-8 ovarian, 57.4%; in the assay on OVCAR-5 ovarian it was 77.5%. Moreover, the growth was 63.2% with OVCAR-4 ovarian; 16% in the assay on SK-OV-3 ovarian; 40.9% in the assay on IGROV1 ovarian; 66.8% in the assay on HS 578T breast; 10.2% with NCI/ADR-RES ovarian.
`COc1ccc2c(c1)OC(N)=C(C#N)C2c1ccc(F)cc1` (centres undefined): the growth with SK-MEL-2 melanoma is 18.5%; in the assay with EKVX NSCLC, 44.8%; in the assay with SN12C renal, 43.8%; in the assay on UO-31 renal, 41.8%; in the assay on TK-10 renal, 69.5%; with A498 renal it was -3.77% (active). Also, the growth was 12.6% in the assay on CCRF-CEM leukemia; 28.3% in the assay on MOLT-4 leukemia; 18.1% in the assay with SR leukemia; 6.87% (active) in the assay with RPMI-8226 leukemia; 34.4% with OVCAR-8 ovarian; 56.4% in the assay with OVCAR-5 ovarian. For the same compound, the growth with OVCAR-4 ovarian was 69%; in the assay on SK-OV-3 ovarian it was 16.6%; in the assay with OVCAR-3 ovarian, 16.9%; in the assay with HS 578T breast, 18.8%; in the assay with NCI/ADR-RES ovarian, 26%.
As to `O=C(CSc1nnc(-c2ccccc2)o1)Nc1ccc(C(=O)/C=C/c2ccccc2)cc1`, the growth was 99.2% in the assay on SK-MEL-2 melanoma; 79.7% in the assay on EKVX NSCLC; 81.7% with SN12C renal; 55.7% in the assay on UO-31 renal; 91% in the assay on TK-10 renal; 83.8% with A498 renal. The growth in the assay with CCRF-CEM leukemia was 55.5%; in the assay with MOLT-4 leukemia, 59%; with SR leukemia it was 28.8%; in the assay with RPMI-8226 leukemia, 2.35% (active); in the assay with OVCAR-8 ovarian, 60.1%; with OVCAR-5 ovarian it was 102%. Besides, the growth in the assay on OVCAR-4 ovarian is 30.9%; in the assay with SK-OV-3 ovarian, 108%; in the assay with IGROV1 ovarian, 38%; in the assay on HS 578T breast, 88.5%; in the assay with NCI/ADR-RES ovarian, 53.6%.
Regarding `O=C1C(Cl)=C(Nc2cccc3cc4ccccc4nc23)C(=O)c2ccccc21`, the growth in the assay on SK-MEL-2 melanoma was 44.2%; in the assay on EKVX NSCLC it was 71.9%; with SN12C renal it was 45.1%; in the assay on UO-31 renal it was 25.7%; in the assay with TK-10 renal, 54.5%; with A498 renal, 46.5%. Moreover, the growth in the assay with CCRF-CEM leukemia is 64.8%; with MOLT-4 leukemia, 25.9%; in the assay with SR leukemia, 45.1%; with RPMI-8226 leukemia, 48.7%; in the assay on OVCAR-8 ovarian, 32.6%; in the assay with OVCAR-5 ovarian it was 53.8%. In addition, the growth was 55.4% in the assay with OVCAR-4 ovarian; 44.3% with SK-OV-3 ovarian; 37.2% in the assay with IGROV1 ovarian; 64.4% with OVCAR-3 ovarian; 95.2% with HS 578T breast; 42.8% with NCI/ADR-RES ovarian.
Consider `NC(CCCC(N)C(=O)c1ccccc1)C(=O)O` (centres undefined), for which the growth in the assay with SK-MEL-2 melanoma was 92.7%; with EKVX NSCLC, 101%; in the assay with SN12C renal, 104%; with UO-31 renal it was 84.3%; in the assay on TK-10 renal, 86.7%; in the assay with A498 renal, 103%. The growth in the assay on MOLT-4 leukemia is 94.5%; with SR leukemia, 124%; in the assay on RPMI-8226 leukemia it was 115%; in the assay on OVCAR-8 ovarian it was 86.2%; in the assay with OVCAR-5 ovarian it was 103%; in the assay on OVCAR-4 ovarian, 97.3%. Besides, the growth with SK-OV-3 ovarian was 93%; in the assay on IGROV1 ovarian, 101%; with OVCAR-3 ovarian, 110%; in the assay with HS 578T breast, 108%.
